Experimental data: ChEMBL document CHEMBL3988442, “University of Dundee, Small-Polar-MMV Screening Library” (2021)

molecular target: AMP-activated protein kinase, AMPK (Homo sapiens) (UniProt P54646+O43741+P54619+Q9UGJ0+Q9Y478+Q13131+Q9UGI9); assay: AMP-dependent Kinase enzyme assay. An in vitro enzyme assay that detects ADP turnover that is directly proportional to AMPK activity. This uses naive AMPK that is activated during the assay with MK-8722; format: functional; design: scale not given: direction of the effect not stated beside the values; settings: 30 µM

Point of comparison: `Cn1cc(CN(C(=O)c2ccc3ncsc3c2)C2CC2)cn1`, Percent Effect 10.2%. Against it:
- CN1CCN(CC2(O)CCCN(S(=O)(=O)c3cn[nH]c3)CC2)CC1 (stereo not given) — higher, 13%
- CCc1nnc(NC(=O)NCCN(C)C(=O)OC(C)(C)C)s1 — lower, -3.38%
- CN(C)c1nc(N)nc(CN2CCC(c3ccccc3)CC2)n1 — lower, -6.86%
- Clc1ccc2c(c1)C=C(CNC1CCc3ncnn3C1)CO2 (stereo not given) — higher, 12.6%
- CCCN(CCO)S(=O)(=O)c1ccc2[nH]c(=O)[nH]c2c1 — lower, -3.64%
- COc1ccnc(CNc2nc(C)nc3ccsc23)c1 — lower, -0.808%
- CN(CCCOc1ccccc1Cl)C(=O)CN1C[C@@H]2CC[C@H](CC1=O)N2 — lower, 10.1%
- CC(C)OCCN1CCC(Nc2nccnc2C#N)CC1 — lower, -5.15%
- CC(C)n1cnnc1CN(C)C(=O)c1cc(COc2ccccc2)[nH]n1 — lower, 0%
- CC(C)c1noc(CN2CCN(C(=O)OC(C)(C)C)C(C)C2)n1 (stereo not given) — lower, -3.51%
- Cc1nc(COC(=O)c2cccc3c2OCCO3)cs1 — lower, 3.39%
- CN1CC(C(=O)NCCc2ccc(Br)cc2F)CC1=O (stereo not given) — lower, 7.63%
- CCCNc1ncc(CN2CCC3(CCNC(=O)CC3)CC2)cn1 — lower, -1.43%
- COc1ccc(NC(=O)N2CCC(CSC)C2)cc1C (stereo not given) — lower, -6.6%
- COc1cc(CN2CCC(COCc3ccccc3)CC2)cc(OC)c1 — lower, 0.75%
- CCn1c(C2CCNCC2)nn(CCn2cncn2)c1=O — lower, 3.82%
- O=C1OCCCN1Cc1nc(-c2ccc(N3CCCCC3)cc2)no1 — lower, -1.59%
- Cc1ccc(S(=O)(=O)Cc2nsc(N(C)C)n2)c(C)c1 — lower, -0.477%
- CN(CCCC1CCCO1)C(=O)c1cccc(C#N)c1 (stereo not given) — higher, 10.9%
